About 3,600 (5.5%) of roughly 65,000 compounds were called active.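 How the source made its calls: active means at 10 µM, mean starting fluorescence two-fold or more over control wells; inactive means the rest.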 Only a selection was taken, and actives are over-represented in it overall.
Assay: intrinsic fluorescence of library compounds, ex339/em460 – biochemical, MLSMR library, data from DPM-DC assay, artefact control, profiling panel (AID 709);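 further: signal is the first read of a kinetic run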
Conditions: compound autofluorescence, ex339/em460 nm, NADH buffer; at 10 µM; hits give high values

Row | Structure (SMILES) | fluorescence fold increase
1 | O=C(O)C1CSC(c2cccnc2)N1 (stereo not given) | 1.05 (inactive)
2 | CCOC(=O)C1=C(C)OC(N)=C(C(=O)OC)C12C(=O)Nc1ccc(Br)cc12 (stereo not given) | 1.1 (inactive)
3 | O=C(c1cc2nc(-c3ccccc3)cc(-c3ccccc3)n2n1)N1CCC2(CC1)OCCO2 | 2.35 (active)
4 | OC(CNC1CCCCC1)c1ccccc1 (stereo not given) | 1.04 (inactive)
5 | COc1ccc(CCn2c(O)c(C=NC3CC3)c(=O)[nH]c2=O)cc1OC | 1.06 (inactive)
6 | CN1CCN(C(=O)COc2ccc(C(C)(C)C)cc2Br)CC1 | 1.12 (inactive)
7 | CCOC(=O)c1c(-c2ccccc2)oc2ccc(OC(=O)N(C)C)cc12 | 3.72 (active)
8 | O=C(c1cc(-c2ccncc2)nc2ccccc12)N1CCC2(CC1)OCCO2 | 1.11 (inactive)
9 | CCC/C(=N\O)c1c[nH]c2ccccc12 | 1.08 (inactive)
10 | CC1(C)C(c2ccccc2)=NC(c2cccnc2)=[N+]1[O-] | 1.1 (inactive)
11 | CCOC(=O)CC1=C(C(=O)OCC)C2(C(=O)N1)C(C(=O)OC)=C(N)Oc1ccccc12 (stereo not given) | 1.12 (inactive)
12 | N[C@@H](Cc1c[nH]c2ccccc12)c1nnc(SCc2c(F)cccc2Cl)o1 | 1.15 (inactive)
13 | CCc1cccc2c(C#N)cn(CC(=O)N3CCOCC3)c12 | 1.27 (inactive)
14 | CCOC(=O)C(O)(c1ccc(NC(=O)c2ccco2)c(OC)c1)C(F)(F)F (stereo not given) | 1.11 (inactive)
15 | CCOC(=O)c1c(C)c(C(=O)N2CCC3(CC2)OCCO3)c(C)n1CC | 1.05 (inactive)
16 | COc1ccc(C(=O)CC2C(=O)N(C)C(=O)N(C)C2=O)cc1 | 1.08 (inactive)
17 | Cc1cccc(-n2c(C)nc3cc(C(=O)N4CCC5(CC4)OCCO5)ccc32)c1 | 1.13 (inactive)
18 | COC(=O)COc1cc(C)cc2oc(=O)c3c(c12)CCCC3 | 2.2 (active)
19 | CC1=C(C(=O)Nc2ccccc2)SCCO1 | 1.08 (inactive)
20 | CCOC(=O)c1c(N)n(Cc2ccccc2)c2nc3ccccc3nc12 | 4.96 (active)
